# CYP2C19 inh: blockers of cytochrome P450 2C19 activity – biochemical, luminescence, ADME assay, primary screen; P33261; CYP2C19 Supersomes, luciferin-H EGE luminescence, 30 min; inhibition, % at 5 µM; 96,000 compounds, 21% hits; AID 778, 2007;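 active = CYP2C19 inhibition above a set limit at 5 µM in the primary screen, cut at about 50% in these data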;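 also: plate controls were negative control wells for no effect and 2.5 mM tranylcypromine positive control for full effect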
# CYP2C19 act: human CYP2C19 activators, primary screen, biochemical, luminescence. recombinant CYP2C19, luciferin-H EGE luminescence; stronger effect = higher value; 0 = fully inhibited enzyme, 1 = untreated enzyme. activation factor at 5 µM. 96,000 tested, under 10 active. AID 1025, 2008. Cytochrome P450 2C19 (Homo sapiens), P33261;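 active = activation factor of at least 2 at 5 µM in the primary screen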;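 also: 0 = wells with 2.5 mM tranylcypromine and 1 = vehicle-only wells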
# CYP2C9 inhib: blockers of cytochrome P450 2C9 activity – biochemical, luminescence, ADME assay, primary screen; P11712; CYP2C9 Supersomes, luciferin-H conversion; 96,000 compounds, 20% hits; inhibition, % at 5 µM; AID 777, 2007;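 active = blocking of liver enzyme CYP2C9 beyond about 50% at 5 µM, limit read from the data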
# Target sequence (P11712 whole entry, looked up): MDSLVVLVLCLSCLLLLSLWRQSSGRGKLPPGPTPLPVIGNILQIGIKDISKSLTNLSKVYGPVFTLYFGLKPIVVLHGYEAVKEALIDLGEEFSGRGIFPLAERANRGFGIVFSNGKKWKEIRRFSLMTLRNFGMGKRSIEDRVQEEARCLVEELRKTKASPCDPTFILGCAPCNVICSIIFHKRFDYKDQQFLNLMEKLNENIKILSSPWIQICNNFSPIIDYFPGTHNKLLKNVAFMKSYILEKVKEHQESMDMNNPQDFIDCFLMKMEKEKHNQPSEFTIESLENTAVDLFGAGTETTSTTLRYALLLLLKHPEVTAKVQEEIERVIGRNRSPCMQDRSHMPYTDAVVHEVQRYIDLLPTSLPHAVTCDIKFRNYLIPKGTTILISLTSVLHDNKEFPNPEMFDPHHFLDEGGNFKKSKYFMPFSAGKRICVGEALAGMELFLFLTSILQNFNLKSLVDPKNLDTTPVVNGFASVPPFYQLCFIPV
# CYP2C9 activ: human CYP2C9 activators, primary screen, biochemical, luminescence; recombinant CYP2C9, luciferin-H conversion; stronger effect = higher value; factor 1 = untreated enzyme, 0 = blocked; 96,000 compounds, 1.4% hits; AID 1024, 2008; activation factor at 5 µM; Cytochrome P450 2C9 (Homo sapiens), P11712;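 active = activation factor of 2 or more for CYP2C9 at a 5 µM dose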;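 also: 0 = sulfaphenazole-blocked wells and 1 = vehicle-only wells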
# sEH activator: soluble epoxide hydrolase activators, primary screen, biochemical, human sEH; purified human sEH enzymatic activity, activator screen; activation, % at 2 µM; 91,000 compounds, 0.04% hits; AID 717, 2007; Bifunctional epoxide hydrolase 2 (Homo sapiens), P34913; in the data active = activation above about 37%
# sEH inh: soluble epoxide hydrolase inhibitors, primary screen, biochemical, human sEH. recombinant human sEH enzymatic activity assay. Bifunctional epoxide hydrolase 2 (Homo sapiens), P34913. inhibition, % at 2 µM. 91,000 compounds, 0.34% hits; in the data active = inhibition above about 80%
# * hit, by the source's call; . = no result given. Compounds with a hit are over-represented: about 27% of the library has one in this group of screens.
SMILES,CYP2C19 inh,CYP2C19 act,CYP2C9 inhib,CYP2C9 activ,sEH activator,sEH inh
O=C(CSc1nc2ccccc2nc1SCC(=O)N1CCCCC1)N1CCCCC1,20.0,0.8,95.2*,0,-14.6,11.9
COc1ccc(CCn2c(=N)c(C(=O)N3CCN(C)CC3)cc3c(=O)n4ccccc4nc32)cc1,72.0*,0.3,38.6,0.6,23.4,-26.8
C/C(=N\S(=O)(=O)c1ccc(C)cc1)N1CCN(S(=O)(=O)c2ccccc2)C1C(C)C (stereo not drawn),78.4*,0.2,-135.9,2.4*,-30.0,31.3
Cc1cc(C)cc(N(CC(=O)N2CCC(C)CC2)S(C)(=O)=O)c1,13.2,0.9,-123.3,2.2*,10.1,-8.8
Clc1c(-c2nnc3n2CCC3)sc2ccccc12,15.8,0.8,-201.4,3*,.,.
O=C(NCCN1CCOCC1)C1CCC(CNS(=O)(=O)c2ccc(Cl)cc2)CC1 (stereo not drawn),11.1,0.9,-0.3,1,-7.5,4.8
COc1cccc(-c2nnc(SCC(=O)Nc3ccc4c(c3)OCCO4)n2Cc2ccco2)c1,39.7,0.6,58.5*,0.4,-15.6,18.3
COc1ccc(C(=O)COC(=O)[C@H](C)Nc2ccc(C(F)(F)F)cc2[N+](=O)[O-])c(OC)c1,0.9,1,24.1,0.8,11.5,-10.1
Clc1cc(CSc2ccccc2)nc(-c2ccccc2)n1,44.8,0.6,52.9*,0.5,.,.
O=C(Nc1ccc(Cl)cn1)c1ccc(-c2ccc(Cl)c(Cl)c2)o1,.,.,.,.,1.8,1.0
COc1ccc(C(O)P(=O)(O)CCc2ccccc2)cc1 (stereo not drawn),-19.0,1.2,-21.6,1.2,-6.3,6.4
Cn1cnnc1SCC(=O)c1ccc2c(c1)OCCO2,-13.3,1.1,-20.1,1.2,7.8,-7.7
O=C(CCl)N(c1ccc(Cl)cc1)c1c[nH]c2ccccc12,90.5*,0.1,81.7*,0.2,-6.3,8.1
COC(=O)CCC(=O)Nc1cccc(C(=O)Nc2cccc(Cl)c2)c1,23.5,0.8,34.6,0.7,-28.6,30.2
O=C1C(c2ccc(F)cc2)N(Cc2ccc3c(c2)OCO3)C(=O)CN1C1CCCC1 (stereo not drawn),13.3,0.9,23.7,0.8,1.4,-1.5
CCOc1ccc(OCC)c(-c2c(=O)n(OCc3ccccc3Br)c3ccccc3[n+]2[O-])c1,74.3*,0.3,38.2,0.6,-1.6,2.0
COc1ccc(CC(=O)NNC(=S)Nc2ccccc2)cc1Br,74.3*,0.3,37.3,0.6,-15.8,18.6
Cc1csc(NC(=O)CN(C)S(=O)(=O)c2cccc3cccnc23)n1,90.6*,0.1,84.2*,0.2,8.3,-9.7
COc1cccc(CNC(=O)C2CCC(CNS(=O)(=O)c3cccc4nsnc34)CC2)c1 (stereo not drawn),15.5,0.8,27.8,0.7,-80.5,80.3*
CC1CN(C(NC(=O)C(C)(C)C)C(Cl)(Cl)Cl)CC(C)O1 (stereo not drawn),0.9,1,3.7,1,-4.0,6.8
COc1ccc(-n2nnnc2SCC(=O)NCCc2ccc(OC)c(OC)c2)cc1,16.5,0.8,40.2,0.6,-18.6,19.7
Cc1cccc(NS(=O)(=O)c2cccs2)n1,-8.3,1.1,-8.7,1.1,20.4,-21.1
O=C(CN1CCOCC1)Nc1ccccc1NC(=O)C1CCN(c2ncccn2)CC1,29.2,0.7,11.9,0.9,5.5,-3.8
CCCc1nc2c(C)ccc(C)c2c(N)c1CC,9.1,0.9,33.5,0.7,16.6,-17.8
O=C(CN1C(=O)NC2(CCCC2)C1=O)Nc1ccccc1F,15.2,0.8,-125.9,2.3*,8.7,-9.0
SMILES,CYP2C19 inh,CYP2C19 act,CYP2C9 inhib,CYP2C9 activ,sEH activator,sEH inh
COc1ccc2[nH]cc(C3N4CC5(C)CN3CC(C)(C4)C5=O)c2c1 (stereo not drawn),22.5,0.8,-9.4,1.1,-5.6,5.9
CCCOc1ccc(N2C(=O)C3ON(c4ccccc4)C(CCC)C3C2=O)cc1 (stereo not drawn),31.5,0.7,52.5*,0.5,-8.9,9.6
Cc1nc2scc(-c3cccs3)c2c(=O)o1,79.7*,0.2,54.6*,0.5,-3.9,2.6
CN(C1=C(N2CCCCC2)C(=O)c2ccccc2C1=O)c1ccccc1,94.7*,0.1,90.0*,0.1,2.9,-4.7
CCCCS(=O)CC(O)COCC (stereo not drawn),-13.9,1.1,-5.9,1.1,3.9,-1.4
O=C(CN1CCOc2ccccc21)NCc1cccs1,59.5*,0.4,7.0,0.9,2.4,-3.4
COc1ccc(OCCn2c(C)c(/C=N/n3cnnc3)c3ccccc32)cc1,75.6*,0.2,74.9*,0.3,1.3,0.4
Cn1c(=NC(=O)C2CC2)sc2cccc(F)c21,36.2,0.6,0.6,1,.,.
CC1=C(C(=O)OCCOC(C)C)C(c2cccnc2)C2=C(CCCC2=O)N1 (stereo not drawn),70.0*,0.3,55.7*,0.4,-13.1,12.9
COc1cccc(CN(Cc2cccnc2)S(=O)(=O)c2ccc(-n3cnnn3)c(C)c2)c1,59.7*,0.4,16.8,0.8,-13.2,12.9
CS(=O)(=O)N1CCC(C(=O)NCC2CCCO2)CC1 (stereo not drawn),-1.7,1,-7.5,1.1,5.9,-6.5
Cc1ccc(S(=O)(=O)N(C)Cc2ccc(-c3nnco3)cc2)cc1,47.9,0.5,16.4,0.8,-6.7,5.6
CCNC(=S)NNC(=O)c1cc(CC(C)C)nc2ccccc12,9.5,0.9,63.5*,0.4,8.8,-7.5
Cc1ccc(S(=O)(=O)N2CCN(CC(=O)NC3CCCc4ccccc43)CC2)cc1C (stereo not drawn),69.9*,0.3,-12.1,1.1,4.3,-5.2
CC(=O)c1ccc(NC(=O)C2(c3ccccc3)CCOCC2)cc1,34.0,0.7,50.4*,0.5,-0.3,0.0
O=C(CCN1C(=O)c2ccccc2S1(=O)=O)Nc1nc2c(s1)CCCC2,84.0*,0.2,88.5*,0.1,-6.4,5.7
N#Cc1ccsc1NC(=O)COC(=O)CCCSc1nc2ccccc2s1,18.1,0.8,35.2,0.6,.,.
Cc1ccc(-c2nnn(CC(=O)Nc3cccc4c3CCCC4)n2)o1,52.0*,0.5,12.7,0.9,-2.9,2.6
O=S(=O)(Nc1ccc2c(c1)OCCO2)c1cccc2nsnc12,59.7*,0.4,34.7,0.7,12.1,-10.6
Cc1cccc(-c2csc(N)c2C(=O)OC(C)C)c1,.,.,.,.,6.8,-7.0
O=C(Cn1nc(Cc2ccncc2)c2ccccc2c1=O)N1CCc2ccccc2C1,88.5*,0.1,79.7*,0.2,9.0,-10.0
Clc1ccc(SCCn2cncn2)cc1,34.7,0.7,31.1,0.7,-13.7,14.8
COC(=O)c1cc(NC2c3ccccc3C(=O)N2c2cccnc2)cc(C(=O)OC)c1 (stereo not drawn),.,.,.,.,1.4,-1.7
CCC(Oc1ccccc1)C(=O)N1CCN(C(=O)C(CC)Oc2ccccc2)CC1 (stereo not drawn),41.6,0.6,83.9*,0.2,-2.3,5.3
COc1cccc(-c2nc(CS(=O)CC(=O)NCc3ccc4c(c3)OCO4)c(C)o2)c1 (stereo not drawn),77.4*,0.2,76.2*,0.2,.,.
CNC(=O)c1cc2c(=O)n3cccc(C)c3nc2n(C(C)C)c1=N,-8.6,1.1,-11.1,1.1,13.9,-16.3
CCCn1nc(NS(C)(=O)=O)c2cc3cccc(C)c3nc21,32.3,0.7,65.4*,0.3,7.2,-7.7
